EP2 mod – EP2 receptor modulators, cAMP readout, primary screen, cell-based, HTRF cAMP, PGE2 stimulation; EP2-expressing cells, cAMP HTRF FRET, PGE2 co-stimulation; AID 940, 2007; induction, % at 25 µM; 0.83% of 260,000 active;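 active = compounds whose cAMP rise, as percent of the full-agonist control response, exceeds 60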;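 also: rat C6 glioma line stably carrying human EP2 under a CMV promoter; the protocol text gives 20 µM as final concentration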
EP2 antag – human EP2 receptor antagonists, primary screen, TR-FRET cAMP, C6 glioma cells; Prostaglandin E2 receptor EP2 subtype (Homo sapiens), P43116; C6 glioma cells expressing human EP2; cells stimulated with saturating PGE2; inhibition, % at 25 µM; 0.52% of 260,000 active;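 active = percent inhibition above 40 after rounding to a whole number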;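 also: rat C6 glioma host cells with rolipram phosphodiesterase inhibitor present; the protocol text gives 20 µM as final concentration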
CHT allo act – CHT positive allosteric modulators, primary screen, cell-based, membrane potential dye, choline EC20 | 0.49% of 310,000 active | B-score at 10 µM | AID 488977, 2010 | CHT-expressing cells; stronger effect = higher value; LV-AA mutant CHT in HEK293 cells;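 active = initial fluorescence not abnormally high and integrated response B-score, plate-corrected, over 3 SD above library mean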
CHT inh – inhibitors of human choline transporter CHT; AID 488975, 2010; High affinity choline transporter 1 (Homo sapiens), Q9GZV3; B-score at 10 µM; CHT-expressing cells, membrane potential dye, choline response; stronger effect = lower value; 0.86% of 310,000 active;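 active = B-score over 3 SD under the library average, and starting fluorescence ratio not unusually high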;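 also: choline stimulus applied at its EC90 after an EC20 pre-addition; B-score computed on integrated fluorescence ratio after choline addition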
CHT block conf – CHT inhibitors, confirmation, cell-based, membrane potential dye, duplicate. shares compounds with CHT inh. CHT-expressing cells, choline membrane potential dye; LV-to-AA substituted CHT, HEK293 cells. CHT activity remaining % of control (stronger effect = lower value), % at 10 µM. 70% of 2,400 active. AID 493221, 2011;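 active = choline transporter activity left, mean of duplicates at 10 µM, below buffer-only control mean minus 3 SD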;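 also: depolarization triggered by choline at its EC90 following an EC20 pre-addition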
HEK293 CHT ctr – membrane potential effects in parental HEK293, counter-screen for CHT inhibitor project, cell-based, membrane potential dye; shares compounds with CHT inh; choline response; active = decrease or increase beyond buffer ±3SD; membrane potential ratio readout (active if shifted either direction beyond buffer ±3SD; no single direction) at 10 µM; 4% of 2,400 active; AID 493222, 2011;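 also: parental cells lack the transporter so any hit is non-specific; ratio is peak minus trough fluorescence over baseline after EC90 choline challenge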
Numbers stand for hits; – = inactive; · = not tested or not shown. An excerpt weighted towards active compounds, which were near 2.1% of everything screened.

SMILES	EP2 mod	EP2 antag	CHT allo act	CHT inh	CHT block conf	HEK293 CHT ctr
COc1ccc(CCNC(=O)CSc2ccc3ccccc3c2)cc1OC	–	–	–	–	·	·
CC1Cc2ccccc2N1C(=O)COC(=O)c1ccc(O)cc1 (stereo unspecified)	–	–	–	-5.5	52%	–
CCOc1cccc2sc(N(CCCN(C)C)C(=O)c3ccc(S(=O)(=O)N(C)c4ccccc4)cc3)nc12	–	–	–	-5.5	–	–
CCC(=O)N/N=C/c1ccc(-c2ccc([N+](=O)[O-])cc2)o1	–	–	–	–	·	·
CC(C)(C)c1csc(NC(=O)c2ccccc2O)n1	·	·	–	-6.8	–	–
CCOC(=O)c1sc2nccc(N(C)C)c2c1N=CNOC	–	–	–	–	·	·
CSc1nc(-c2ccccc2)c(C#N)c(=O)[nH]1	–	–	–	–	·	·
COC(=O)c1nc2ccc(N3CCOCC3)cc2c(C)c1C(=O)OC	–	–	–	-5.7	–	–
COc1ccc(CN(Cc2cc3ccc(C)cc3[nH]c2=O)Cc2nnnn2CC2CCCO2)cc1 (stereo unspecified)	–	–	·	·	·	·
COc1ccc(CCC(=O)N2c3ccccc3CC2C)cc1 (stereo unspecified)	–	–	–	-5.4	–	–
COc1ccc(C(=O)CCN2CCCCCC2)cc1	–	–	–	–	·	·
CCCN(C(=O)c1cn(CC)c2nc(C)ccc2c1=O)c1c(N)n(Cc2ccccc2)c(=O)[nH]c1=O	–	–	–	-5.3	33%	–
Cc1ccc2[nH]c(=O)c(CN(Cc3cccs3)Cc3nnnn3CC3CCCO3)cc2c1 (stereo unspecified)	–	–	–	–	·	·
Cc1cc2c(s1)c1cnn(CC(=O)O)c(=O)c1n2Cc1ccc(F)cc1	–	–	·	·	·	·
O=C(NCCCn1ccnc1)/C(=C\c1ccc(Br)cc1)NC(=O)c1ccccc1	·	·	–	-5	59%	–
CCCCC[C@H](O)/C=C/[C@@H]1[C@@H](C/C=C\CCCC(=O)O)[C@@H](O)C[C@H]1O	102	–	–	-5.9	33%	–
CCCSc1nnc(NC(=O)c2sc3nc(-c4cccs4)ccc3c2N)s1	–	–	–	–	·	·
CCCCOC(=O)Cn1c(-c2ccccc2)nc2ccccc2c1=O	–	–	–	–	·	·
CC(C)n1c(=O)n(CC(=O)N2CCCC2)c2cccnc21	–	–	·	·	·	·
CC(=O)NC(CC(=O)NCCN1C(=O)S/C(=C\c2ccccc2)C1=O)c1ccccc1 (stereo unspecified)	–	–	–	-5.66	57.2%	–
O=C(CSc1nc2ccc(NC(=O)CSc3nnnn3Cc3ccccc3)cc2s1)Nc1ccccc1	–	–	–	–	·	·
O=C(NNc1ccc(C(F)(F)F)cc1[N+](=O)[O-])c1ccc(NS(=O)(=O)c2ccc(F)cc2)cc1	–	–	–	-10	52%	–
COc1ccc(-c2cc(=O)c3cc(O)ccc3o2)cc1	–	–	–	-7.3	41%	–
O=C1c2cccnc2C(=O)N1Cc1ccc(S(=O)(=O)N2CCOc3ccc(Cl)cc32)cc1	·	·	–	-5.05	–	–
COc1ccc(C(C)=O)cc1CSC(=N)N	–	–	–	–	·	·
Cc1ccccc1/C=C/C(=O)NCC(=O)N1CCC(N(C)C2CCCCC2C)CC1 (stereo unspecified)	–	–	–	-13	21%	–
CCc1nn2c(NCCOC)cc(C)nc2c1-c1ccc(F)cc1	–	–	–	-5.1	48%	–
COc1ccccc1OCc1ccc(C(=O)N2N=C(C(F)F)CC2(O)C(F)F)o1 (stereo unspecified)	–	·	–	-5.2	–	–
CCCC(c1nnnn1C(C)(C)CC)N(Cc1cc2cc(C)cc(C)c2[nH]c1=O)CC1CCCO1 (stereo unspecified)	–	–	·	·	·	·
COc1ccc(CN(C(=O)CSc2ncnc3sc(C)c(C)c23)c2ccc(F)cc2)cc1OC	–	–	·	·	·	·

Bioassay records (PubChem BioAssay)
